According to PubChem BioAssay (NCI):
This is part of a sample that, as a whole, favours compounds with a hit. Of some 79,000 tested, about 15% had one in any assay. Unmarked numbers belong to inactive results. The source made the active and inactive calls. Rule as the data show it: active = growth inhibition above about 70%; inactive = the rest.

Columns and labels:
[1] = NCI Yeast Anticancer Drug Screen. Data for the rad50 strain (AID 155);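 also: 0% = growth of vehicle-only cultures of the same strain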; conditions: S. cerevisiae rad50 strain growth inhibition, stronger effect = higher value
In short: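 Readout: growth inhibition relative to vehicle-treated cultures. Compound exposure was carried out in a genetically defined yeast strain deficient in DNA damage repair.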

[2] = NCI Yeast Anticancer Drug Screen. Data for the mec2-1 strain (AID 157); conditions: S. cerevisiae mec2-1 strain, stronger effect = higher value
In short: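 Strain: mec2-1 (DNA repair/cell cycle alteration). Compound exposure, then growth measured; inhibition expressed relative to vehicle.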

[3] = NCI Yeast Anticancer Drug Screen. Data for the sgs1 mgt1 strain (AID 161);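 also: 0% = growth of cultures given vehicle only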; conditions: S. cerevisiae sgs1 mgt1 strain, stronger effect = higher value
In short: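 Test agents were incubated with a DNA-repair-mutant yeast strain. Growth was then read and compared against vehicle-treated controls.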

[4] = NCI Yeast Anticancer Drug Screen. Data for the cln2 rad14 strain (AID 165);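 also: 0% = growth equal to vehicle treated cultures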; conditions: S. cerevisiae cln2 rad14 strain, stronger effect = higher value
In short: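 Compounds are applied to the cln2 rad14 yeast strain, and growth is then compared with that of vehicle-treated cultures to give inhibition.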

[5] = NCI Yeast Anticancer Drug Screen. Data for the bub3 strain (AID 167); conditions: S. cerevisiae bub3 mutant strain, stronger effect = higher value
In short: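 Readout: yeast growth inhibition, expressed relative to vehicle-only wells. The test organism is a mutant strain from a panel with lesions in DNA repair or checkpoint genes.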

[6] = NCI Yeast Anticancer Drug Screen. Data for the mlh1 rad18 strain (AID 175); conditions: S. cerevisiae mlh1 rad18 strain growth inhibition, stronger effect = higher value
In short: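 Read-out is yeast growth inhibition, calculated against vehicle-only controls. The compound was applied to a strain engineered with DNA damage repair alterations.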

[7] = at 5.0 µM (retest, dose inferred, filed as 0.5)
[8] = at 50.0 µM (retest, dose inferred, filed as 5.0)

Structure (SMILES) | growth inhibition [1, 7] | growth inhibition [1, 8] | growth inhibition ([1]; at 50.0 µM) | growth inhibition [2, 7] [%] | growth inhibition [2, 8] | growth inhibition ([2]; at 50.0 µM) | growth inhibition [3, 7] [%] | growth inhibition [3, 8] | growth inhibition ([3]; at 50.0 µM) | growth inhibition [4, 7] [%] | growth inhibition [4, 8] | growth inhibition ([4]; at 50.0 µM) | growth inhibition [5, 7] [%] | growth inhibition [5, 8] | growth inhibition ([5]; at 50.0 µM) | growth inhibition [6, 7] | growth inhibition [6, 8] | growth inhibition ([6]; at 50.0 µM)
CC(=O)NC(C)(C)C1CCC(C)=C(c2ccccc2)C1 (configuration not stated) | -10% | 2% | 32.8% | -9 | -5% | -17.6% | 5 | 8% | 67.2% | 19 | 44% | 18.6% | 17 | 29% | 27.6% | -3% | 29% | -21.2%
O=C1C(=O)N(c2ccc(Cl)c(Cl)c2)C(=O)C(=O)C1c1nc2ccccc2o1 | 21% | 98% (active) | 97.2% (active) | 17 | 98% (active) | 92.8% (active) | 27 | 95% (active) | 97.2% (active) | 22 | 90% (active) | 94.8% (active) | 3 | 96% (active) | 83.1% (active) | 14% | 95% (active) | 96.7% (active)
O=C1C=C(c2ccccc2)O/C1=C/C(=O)c1ccc(Cl)cc1 | 32% | 32% | 53.3% | 32 | 32% | 65.2% | 40 | 40% | 79% (active) | 11 | 11% | 39.6% | 16 | 16% | 65% | 32% | 32% | 52.9%
O=S1(=O)c2ccccc2C(=NO)c2ccccc21 | -5% | -9% | -7.95% | -3 | -26% | 13.2% | -7 | -21% | -15.4% | 3 | 0% | 66% | -1 | -17% | 7.7% | -3% | -21% | -3.55%
Cc1ccc(OS(=O)(=O)c2ccc(Br)cc2)cc1 | 2% | 5% | -6% | -16 | 10% | 0.05% | 8 | 19% | -3.65% | 9 | 6% | -1% | 16 | 41% | -7% | 3% | 31% | 12.7%
COc1cc[c]([Sn]([O][Sn]([Cl])([c]2ccc(OC)cc2)[c]2ccc(OC)cc2)[c]2ccc(OC)cc2)cc1 | 47% | 95% (active) | 27.7% | 31 | 86% (active) | 32.9% | 58 | 98% (active) | 69.8% | 28 | 88% (active) | 53.5% | 50 | 96% (active) | 71.3% (active) | 55% | 94% (active) | 73.7% (active)
CCOc1cc(C(c2ccc(N(C)C)cc2)c2ccc(N(C)C)cc2)ccc1O | -1% | 26% | 36.2% | -1 | 52% | 44.8% | 0 | 54% | 74.2% (active) | 2 | 52% | 84.1% (active) | 8 | 79% (active) | 79.4% (active) | 0% | 42% | 59.5%
O=C(C(=Cn1c(=S)[nH]c2ccc([N+](=O)[O-])cc21)C(=O)c1ccccc1)c1ccccc1 | -10% | 3% | 98% (active) | -14 | -2% | 92.5% (active) | -7 | 1% | 92.2% (active) | -23 | -17% | 74.8% (active) | -5 | 6% | 94.9% (active) | -4% | 0% | 96.3% (active)
CC1=C(C(=O)Nc2ccc(C)cc2C)C(c2cccc([N+](=O)[O-])c2)C(C(=O)Nc2ccc(C)cc2C)=C(C)N1 | -17% | 50% | 28.6% | 12 | 74% (active) | 38.5% | -4 | 47% | 33% | 10 | 42% | 36.6% | 14 | 69% | 37.2% | 4% | 44% | 41.1%
O=c1oc2c(-c3ccccc3)cccc2c(O)c1-c1ccccc1 | -2% | 58% | 48.6% | -2 | 86% (active) | 60.2% | 3 | 87% (active) | 58.9% | 0 | 36% | 33% | -4 | 79% (active) | 55% | 0% | 81% (active) | 70.5% (active)
COc1cccc(C2c3cc4c(cc3OC(N3CCCC3)C2C)OCO4)c1 (configuration not stated) | -16% | 74% (active) | 85.2% (active) | -34 | 82% (active) | 82% (active) | -27 | 54% | 77.8% (active) | -15 | 67% | 76.3% (active) | -30 | 88% (active) | 85% (active) | -32% | 72% (active) | 80.1% (active)
NC(=O)c1ncn(C2OC(CO)C(O)C2O)c1O (configuration not stated) | 20% | 6% | -7.65% | -9 | -10% | -11.4% | -3 | 7% | 11.3% | 13 | 10% | 4% | 1 | 32% | -7.85% | 2% | -4% | -47.8%
O=[N+]([O-])c1ccc2c(c1)[n+]([O-])c1[nH]c3ccccc3c1[n+]2[O-] (tested in a mixture with another compound) | 85% (active) | 88% (active) | 93.2% (active) | 55 | 89% (active) | 87.4% (active) | 68 | 91% (active) | 82.9% (active) | 48 | 85% (active) | 89.8% (active) | 64 | 90% (active) | 81.8% (active) | 78% (active) | 91% (active) | 86.3% (active)
COc1cccc(C2c3cc4c(cc3OC(NNc3ccccc3)C2C)OCO4)c1O (configuration not stated) | -8% | 88% (active) | 94% (active) | -5 | 79% (active) | 95.3% (active) | 1 | 93% (active) | 95.8% (active) | 19 | 88% (active) | 94.2% (active) | -8 | 97% (active) | 96.8% (active) | 27% | 91% (active) | 95.7% (active)
CCC(c1ccc(OC)cc1)C(O)(CC)c1ccc(OC)cc1 (configuration not stated) | -4% | 98% (active) | 99% (active) | -7 | 99% (active) | 98.8% (active) | -11 | 98% (active) | 98.4% (active) | -10 | 99% (active) | 98% (active) | 11 | 99% (active) | 98.9% (active) | -3% | 98% (active) | 98.6% (active)
BrC(Br)([P+](c1ccccc1)(c1ccccc1)c1ccccc1)[P+](c1ccccc1)(c1ccccc1)c1ccccc1 | 18% | 73% (active) | 19.1% | 9 | 41% | 23.6% | 4 | 61% | 27.5% | 4 | 24% | 35.4% | 4 | 42% | 12.7% | 15% | 74% (active) | 78.2% (active)
NC(=S)C(=Nc1ccccc1F)Nc1ccccc1F | 2% | 85% (active) | 8.4% | -8 | 31% | -9.55% | -10 | 70% (active) | 61.6% | -6 | 35% | 5.55% | -1 | 81% (active) | 32.9% | 20% | 87% (active) | 66.2%
CC[C@]1(O)C[C@H]2[C@@H]3CCc4cc(OC)ccc4[C@H]3CC[C@]2(C)[C@H]1O | -3% | 98% (active) | 46% | -6 | 98% (active) | 48.5% | -4 | 98% (active) | 49.9% | -6 | 87% (active) | 68.9% | 2 | 97% (active) | 49.8% | -4% | 99% (active) | 46.4%
CN=S(=O)(OCCCCOS(=O)(=NC)c1ccccc1)c1ccccc1 (configuration not stated) | 16% | 26% | 47.6% | 9 | 8% | -2.25% | 20 | 28% | -18.1% | 8 | 10% | -12.4% | 11 | 10% | -29.3% | 39% | 40% | -52.3%
